Nrf2 block – inhibitors of Nrf2 signaling. 360,000 tested, 2.1% active. A549 ARE-Fluc reporter, luciferase luminescence, 18-24 h. Potency, µM (titrated, usually from 46 µM), for inactives: top-dose activity change, negative = inhibition, usual class: inhibitors; also: % is scaled to controls: 0 for no effect and ±100 for the full control effect; nearly all actives have a fitted effect of over 60% in size
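Two sequential reads on A549 ARE_Fluc cells exposed to compound for 18-24 h: a CellTiter-Fluor fluorescence read for viability, then a luciferase luminescence read for Nrf2/ARE activity.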
HepG2 viability – kills HepG2 cells in TGF-b inhibitor counter-screen | 410,000 tested, 0.76% active | Potency, µM (series often up to 46.1 µM), for inactives: top-dose activity change, negative = cytotoxicity, usual class: cytotoxic | HepG2 CAGA-GFP viability, ATP luminescence, 18 h
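CellTiter-Glo luminescence gave cytotoxicity after 18 hours at 37 degrees C. The cells were HepG2 CAGA-GFP in 1% FBS DMEM, stimulated with 500 pg/mL TGF-beta after compound addition. %Activity was normalised to no-cell wells (complete cell-killing) and DMSO (no toxicity), and curves were fitted and classified.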
TGFb SMAD3 inh – inhibitors of TGF-b signaling | HepG2 CAGA-GFP TGF-b/SMAD3 reporter, GFP fluorescence, 18 h; TGF-beta stimulated, 500 pg/mL final | Potency, µM (titrated, usually from 46.1 µM), without a hit: at the top dose activity, negative = inhibition, actives largely listed as inhibitors | AID 588855 | 410,000 tested, 1.2% active; also: % is scaled to controls: 0 for no effect and ±100 for the full control effect; nearly all actives have a fitted effect of over 65% in size
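Cell-based qHTS in HEPG2 carrying a CAGA-GFP Smad reporter; compounds added before 500 pg/mL final TGF-beta, 18 h incubation at 37 degrees C, GFP fluorescence quantified per cell by imaging cytometry.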
ATXN viability – cell viability loss in ATXN counter-screen; AID 651635; 400,000 tested, 0.49% active; S2 cells (HEK-293 line with an ATXN2-luciferase reporter) viability, CellTiter-Fluor protease fluorescence, 24 h; Potency, µM (top dose mostly 56.7 µM), actives largely listed as cytotoxic; also: nearly all actives have a fitted effect of over 40% in size
ATXN2 expr inh – ATXN2 expression inhibition; Potency, µM (series often up to 57 µM), without a hit: at the top dose activity change, negative = inhibition, most hits filed as inhibitors; HEK-293 ATXN2-luciferase reporter, luminescence, 24 h; AID 1745845; 360,000 tested, 0.72% active; also: % is scaled to controls: 0 for no effect and ±100 for the full control effect; nearly all actives have a fitted effect of over 55% in size
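ATXN2-luciferase reporter cells (luciferase flanked by upstream and downstream ATXN2 gene portions) were treated 24 h at 37 °C with compounds at up to 57 uM. SteadyGlo luminescence gave expression; GF-AFC fluorescence gave viability.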
A549 viability – kills or reduces viability of A549 cells in Nrf2 counter-screen; AID 504648; 390,000 tested, 0.16% active; A549 ARE-Fluc cells, CellTiter-Fluor viability, 18-24 h; Potency, µM (top dose mostly 46 µM), for inactives: at the highest dose activity change, negative = cytotoxicity, most hits filed as inhibitors; also: % is scaled to controls: 0 for no effect and ±100 for the full control effect
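Cytotoxicity counterscreen: CellTiter-Fluor fluorescence was measured in A549 ARE_Fluc cells after 18-24 h of compound exposure in a concentration series. The subsequent BugLite luminescent read reports ARE-luciferase activity.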
* marks the source's active call; other numbers are inactive results; [ ] = dose if it differs, or a comment. In the library only some 3.8% were active in any assay of this set; here they are far more common. Calls follow the shape of the dose curve; as a rule, active = well fitted curve in the direction sought with a large enough effect; inconclusive = small, poorly fitted or top-dose-only effect, or another doubt; inactive = no such curve, though single readings can be large; an effect the other way counts as inactive or inconclusive. Potency is read from the fitted curve at half-maximal effect.

Results for FC(F)(F)c1nc(-c2cccs2)ncc1-c1nnnn1-c1ccc(Cl)cc1 ?
Nrf2 block: 23µM*; HepG2 viability: -28%; TGFb SMAD3 inh: -10%; ATXN viability: inconclusive; ATXN2 expr inh: 22µM*; A549 viability: inconclusive

What do the screens show for `Cc1ccc2oc(C(=O)Nc3c(C(=O)Nc4cccc(Cl)c4)oc4ccccc34)cc(=O)c2c1`?
Nrf2 block: 0%; HepG2 viability: -36%; TGFb SMAD3 inh: -20%; ATXN viability: inactive; ATXN2 expr inh: 3%; A549 viability: 5%

Results for CCCCCCOc1ccc(/C(C)=N/NC2=NCCN2)cc1 ?
Nrf2 block: -15%; HepG2 viability: 14µM*; TGFb SMAD3 inh: inconclusive; ATXN viability: inconclusive; A549 viability: -7%

How did CCCCCc1ccc2cc(C#N)ccc2n1 do in these assays?
HepG2 viability: 4%; TGFb SMAD3 inh: inconclusive; ATXN viability: inactive; ATXN2 expr inh: 32%

How did COc1ccc(-n2c(-c3ccc(Br)cc3)c[n+]3c2CCc2ccccc2-3)cc1 do in these assays?
Nrf2 block: 8.2µM*; HepG2 viability: -36%; TGFb SMAD3 inh: inconclusive; ATXN viability: inactive; ATXN2 expr inh: inconclusive; A549 viability: -16%

Results for CCOC(=O)Cn1cc(C(=O)c2ccco2)c2ccccc21 ?
Nrf2 block: inconclusive; HepG2 viability: -36%; TGFb SMAD3 inh: -3%; ATXN viability: inconclusive; ATXN2 expr inh: 32µM*; A549 viability: -3%

What do the screens show for `CCOC(=O)CCN(C(=O)Nc1ccccc1)C1CCCCC1`?
Nrf2 block: inconclusive; HepG2 viability: 4%; TGFb SMAD3 inh: -13%; ATXN viability: inactive; ATXN2 expr inh: 15%; A549 viability: 4%

What do the screens show for `COc1ccc(-n2nnnc2-c2cnc(N3CCCC3)nc2C(F)(F)F)cc1`?
Nrf2 block: 18µM*; HepG2 viability: -22%; TGFb SMAD3 inh: inconclusive; ATXN viability: inactive; ATXN2 expr inh: -11%; A549 viability: -24%

Results for C[C@H](CO)N1C[C@H](C)[C@@H](CN(C)C(=O)Nc2ccc(C(F)(F)F)cc2)Oc2c(NC(=O)Nc3ccc(C(F)(F)F)cc3)cccc2C1=O ?
Nrf2 block: inconclusive; HepG2 viability: -114%; TGFb SMAD3 inh: 14µM*; ATXN viability: 16µM*; ATXN2 expr inh: inconclusive; A549 viability: inconclusive

How did COc1ccc(-c2ccc(-c3cc(=O)oc4cc(OC)c(OC)c(OC)c34)cc2)cc1 do in these assays?
Nrf2 block: inconclusive; HepG2 viability: -13%; TGFb SMAD3 inh: -2%; ATXN viability: inactive; ATXN2 expr inh: -5%; A549 viability: 6%

How did CCOC(=O)N/N=C\c1ccc([N+](=O)[O-])s1 do in these assays?
Nrf2 block: 23µM*; HepG2 viability: -49%; TGFb SMAD3 inh: 22µM*; ATXN viability: inconclusive; ATXN2 expr inh: inconclusive; A549 viability: inconclusive

What do the screens show for `Clc1cccc(Cl)c1CSc1nnc(-c2sccc2-n2cccc2)o1`?
HepG2 viability: -2%; TGFb SMAD3 inh: 8%; ATXN viability: inactive; ATXN2 expr inh: 0%; A549 viability: inconclusive

What do the screens show for `COCCOC(=O)c1[nH]c2c(c1C)C(=O)CC(c1cc(OC)c(OC)c(OC)c1)C2` (stereo unspecified)?
Nrf2 block: inconclusive; HepG2 viability: -13%; TGFb SMAD3 inh: -8%; ATXN viability: inactive; ATXN2 expr inh: -24%; A549 viability: -3%

What do the screens show for `CNC(=S)N/N=C/c1c(C)c(C(=O)c2ccc(F)cc2)n2ccccc12`?
Nrf2 block: -5%; HepG2 viability: -15%; TGFb SMAD3 inh: 2%; ATXN viability: inconclusive; ATXN2 expr inh: -15%; A549 viability: -3%

How did Cc1ccccc1OCc1ccc(-c2nc(C#N)c(NCc3cccnc3)o2)o1 do in these assays?
Nrf2 block: 12µM*; HepG2 viability: -36%; TGFb SMAD3 inh: inconclusive; ATXN viability: inconclusive; ATXN2 expr inh: 32µM*; A549 viability: 11%

How did Cc1ccc(OCc2nnc(SCC(=O)c3cccc([N+](=O)[O-])c3)n2C)cc1 do in these assays?
Nrf2 block: -39%; HepG2 viability: -23%; TGFb SMAD3 inh: inconclusive; ATXN viability: inactive; ATXN2 expr inh: -5%; A549 viability: 0%[1.84 µM]

What do the screens show for `Cc1cc(-c2ccccc2)nc(N/N=C/c2ccc(O)cc2O)n1`?
Nrf2 block: inconclusive; HepG2 viability: -26%; TGFb SMAD3 inh: inconclusive; ATXN viability: inconclusive; ATXN2 expr inh: inconclusive; A549 viability: -13%

What do the screens show for `CCc1ncc(CN2CCCCC2C(=O)Nc2ccc(Oc3ccccc3)nc2)cn1` (stereo unspecified)?
Nrf2 block: inconclusive; HepG2 viability: -7%; TGFb SMAD3 inh: -17%; ATXN viability: inactive; ATXN2 expr inh: 5%; A549 viability: -2%

What do the screens show for `CCCN1C(=O)c2ccccc2NC1c1ccc(OC)c(COc2cccc(C)c2C)c1` (stereo unspecified)?
Nrf2 block: 26µM*; HepG2 viability: -13%; TGFb SMAD3 inh: 1%; A549 viability: -8%

Results for Cc1ccc(OCc2cc(C(=O)N3CCCC3)no2)cn1 ?
Nrf2 block: inconclusive; HepG2 viability: -7%; TGFb SMAD3 inh: -15%; ATXN viability: inactive; ATXN2 expr inh: -9%; A549 viability: 2%

How did O=C(Nc1ccc(Oc2cccc(C(F)(F)F)c2)nc1)c1cccs1 do in these assays?
Nrf2 block: 16µM*; HepG2 viability: -43%; TGFb SMAD3 inh: inconclusive; ATXN viability: inactive; ATXN2 expr inh: inconclusive; A549 viability: 1%

Results for Cc1cc(C(=O)CN2C(=O)C(=O)N(C3CCCC3)C2=O)c(C)n1CCc1ccccc1 ?
Nrf2 block: 18µM*; HepG2 viability: -16%; TGFb SMAD3 inh: -21%; ATXN viability: inconclusive; ATXN2 expr inh: -12%; A549 viability: -5%

How did COc1cccc(-c2cc(NC=O)c3ncc(-c4cc(OC)c(OC)c(OC)c4)n3c2)c1 do in these assays?
HepG2 viability: -9%; TGFb SMAD3 inh: inconclusive; ATXN viability: inconclusive; ATXN2 expr inh: -29%

How did S=C(Nc1ccccc1)c1ccccn1 do in these assays?
Nrf2 block: inconclusive; HepG2 viability: -40%; TGFb SMAD3 inh: 11µM*; ATXN viability: inconclusive; ATXN2 expr inh: 36%; A549 viability: 0%

Results for C/C(=N\OCC(=O)Nc1ccc2c(c1)OCCO2)c1ccc2c(c1)OCCO2 ?
Nrf2 block: 18µM*; HepG2 viability: -17%; TGFb SMAD3 inh: -10%; ATXN viability: inactive; ATXN2 expr inh: 0%; A549 viability: -14%

From PubChem
